Only some compounds are listed: those with a hit (about 2.4% of all), similar ones and a draw of the others.
D2 ag-1 = HTS Assay for Allosteric Agonists of the Human D2 Dopamine Receptor: Primary Screen for Agonists | D(2) dopamine receptor (Homo sapiens), P14416 | HEK293 T-REx D2 cells, calcium flux agonist mode | activation, % at 2 µM | hit rate 0.53% among 340,000;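 active = activation over 3 SD above normal in the single-dose calcium agonist read, cut at about 30% in these data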; also: 0% is about no effect
Target sequence (P14416 whole entry, looked up): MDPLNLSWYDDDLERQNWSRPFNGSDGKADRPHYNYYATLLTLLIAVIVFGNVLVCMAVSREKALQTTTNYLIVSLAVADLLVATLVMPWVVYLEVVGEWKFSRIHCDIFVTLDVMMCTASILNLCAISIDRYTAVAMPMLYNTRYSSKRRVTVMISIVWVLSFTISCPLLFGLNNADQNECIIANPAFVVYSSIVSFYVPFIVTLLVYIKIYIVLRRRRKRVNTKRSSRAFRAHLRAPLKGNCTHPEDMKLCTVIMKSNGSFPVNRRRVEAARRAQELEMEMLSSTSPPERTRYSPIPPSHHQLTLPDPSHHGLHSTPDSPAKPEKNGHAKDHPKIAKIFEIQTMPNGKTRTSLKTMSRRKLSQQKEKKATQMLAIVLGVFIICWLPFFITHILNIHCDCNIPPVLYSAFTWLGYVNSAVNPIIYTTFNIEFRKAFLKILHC
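HEK293 Trex D2 cells, tetracycline-induced, o/n 30 C 5% CO2; no-wash Ca dye, RT 30–90 min; 10-cycle baseline, 23 nl cpd added, kinetic Ca read 180 s; agonist hits = positive Ca response.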
D2 PAM-1 = Beta-Arrestin HTS for Positive Allosteric Modulators of the Human D2 Dopamine Receptor: Potentiators | D(2) dopamine receptor (Homo sapiens), P14416 | DiscoveRx D2 beta-arrestin cells, luminescence, 90 min; 100% = 57 uM dopamine signal | potentiation, % (concentration not given with the values) | hit rate 0.23% among 360,000; in the data active = potentiation above about 50%
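PathHunter D2 cells, attached overnight at 37 deg C, received compound in DMSO plus dopamine at EC20 (50 nM final) for 90 min at 37 deg C. Beta-arrestin recruitment was read as luminescence after 1 h with detection reagent at ambient temperature.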
D2 antag = HTS Assay for Allosteric Antagonists of the Human D2 Dopamine Receptor: Primary Screen for Antagonists. D(2) dopamine receptor (Homo sapiens), P14416. HEK293 TREx D2 cells, calcium flux, dopamine EC80. inhibition, % at 10 µM. hit rate 2% among 340,000; in the data active = inhibition above about 30%; inactive = below that, where a call was filed; also: 0% is about no effect
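HEK293 T-REx D2 cells, tet-induced, calcium dye no-wash. Cpd pintool add, 180 s kinetic, then EC80 DA, 180 s kinetic. Ca flux read.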
D2 PAM-2 = HTS Assay for Positive Allosteric Modulators of the Human D2 Dopamine Receptor: Primary Screen for Potentiators | D(2) dopamine receptor (Homo sapiens), P14416 | HEK293 T-REx D2, calcium flux, EC20 dopamine potentiation | potentiation, % at 10 µM | hit rate 0.34% among 340,000 | AID 485347, 2010;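 active = potentiation over 3 SD above the plate norm, cut at about 30% in these data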; also: 0% is about no effect
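Using a no-wash calcium dye in inducible, force-coupled HEK293 Trex cells expressing D2, we tracked fluorescence each second for 180 s after compound, then for 180 s after EC20 dopamine to detect augmented signalling.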
D2 ag-2 = Beta-Arrestin HTS for Positive Allosteric Modulators of the Human D2 Dopamine Receptor: Agonists; D(2) dopamine receptor (Homo sapiens), P14416; DiscoveRx PathHunter D2 beta-arrestin, luminescence, 90 min; 100% = 57 uM dopamine signal; activation, % (no concentration beside the values); hit rate 0.084% among 360,000; AID 624465, 2012; in the data active = activation above about 40%
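Agonist mode: compounds alone added to overnight-plated D2 PathHunter cells for 90 min at 37 C, with 57 uM final dopamine (EC100) defining full response. Beta-arrestin recruitment detected by chemiluminescent reagent, read after 1 h at ambient temperature.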
* hit, by the source's call; u = inconclusive; x = no result shown.

SMILES	D2 ag-1	D2 PAM-1	D2 antag	D2 PAM-2	D2 ag-2
CCc1ccc(N2CC(C)Cn3c2nc2c3c(=O)n(CC(=O)O)c(=O)n2C)cc1 (stereo unspecified)	0	x	x	0	x
CCc1ccccc1NC(=S)N(CCN1CCOCC1)C1CCN(C(C)=O)CC1	-1	-1	31*	1	-4
OCc1nc2ccccc2n1CC(O)Cn1ccc2ccccc21 (stereo unspecified)	-2	2	-16	32*	-12
CCOC(=O)c1ccc(NC(=O)CCc2c(C)nc3c(c(C)nn3C)c2C)cc1	1	x	x	5	x
CCc1c(C)c(C#N)c2nc3ccccc3n2c1Nc1cccc(C(F)(F)F)c1	0	x	x	2	x
O=C(c1ccccc1)c1ccc(O)cc1O	11	-8	-4	-3	-6
CCOc1ccc(CCNC(=O)Cn2ncn3nc(-c4ccc(OC)cc4)cc3c2=O)cc1	0	-3	-12	-1	0
CCCCCCn1c(COc2ccccc2F)nnc1SCC(=O)c1c(N)n(C)c(=O)n(C)c1=O	-1	x	-7	32*	x
CC1CCC(=NNC(=O)Cc2cccn2C)CC1 (stereo unspecified)	2	4	2	-3	4
Cc1cccc(C)c1NC(=O)Cn1nc(C)c2sc3ccccc3c2c1=O	-1	x	x	-3	x
CCCCCCCCC(=O)N/N=C(\C)c1ccc(O)cc1O	-1	-23	49*	-28	-1
CCOC(=O)c1ccc2c(c1)N(C)C(=O)c1ccccc1S2	1	-3	-2	-1	-2
O=C(c1cccs1)N1CCCc2cc(NS(=O)(=O)c3ccc(Br)cc3)ccc21	1	x	x	-3	x
COc1ccc(C(=O)c2nccc3cc(OC)c(OC)cc23)cc1OC	0	94*	-16	15	u
O=C(N=NC(=O)c1ccc2c(O)n(C3CCCCC3)c(O)c2c1)c1cccnc1	1	-8	-22	40*	-5
CCCCCNCc1cccn1C	0	-10	10	-14	-2
C[C@@H]1CN([C@H](C)CO)C(=O)CCCn2cc(nn2)CO[C@H]1CN(C)S(=O)(=O)c1ccccc1F	x	-8	x	x	-5
Cc1cc(-c2ccc(C)c(S(=O)(=O)NCCCN3CCCCCC3)c2)on1	-2	-38	34*	-11	-5
CCNc1ccc2noc3c2c1C(=O)c1ccccc1-3	x	70*	x	x	11
Cc1noc(C)c1S(=O)(=O)N1CCC(C(=O)NCCC2=CCCCC2)CC1	0	-12	-24	-1	-3
COc1cc(/C=N/NC(=O)c2cccc3ccccc23)cc(OC)c1OC	-3	3	30*	-11	-2
Cc1ccc(N2C(=O)CS(=O)(=O)C23C(=O)N(Cc2ccc(Cl)cc2)c2ccccc23)cc1C (stereo unspecified)	0	x	x	-4	x
COc1cc(NS(C)(=O)=O)cc(OC)c1OC	0	2	30*	1	3
COc1ccc(Cn2c(=O)c3oc4ccccc4c3n(Cc3ccc(F)cc3)c2=O)cc1	0	x	x	1	x
Cc1cccc(NC(=O)c2cn(-c3ccccc3)nc2-c2ccccc2)c1	-1	-26	40*	-19	-5
SMILES	D2 ag-1	D2 PAM-1	D2 antag	D2 PAM-2	D2 ag-2
Cc1cn([C@H]2C[C@H](O)[C@@H](CNCc3cccn3-c3nccs3)O2)c(=O)[nH]c1=O	x	x	x	x	-3
COc1ccc([N+](=O)[O-])cc1NC(=O)C(C)OC(=O)CSC(C)C(=O)Nc1cc(C)on1 (stereo unspecified)	0	-24	36*	8	-7
COc1ccc(C)cc1NC(=O)CN1C(=O)CSc2ccc(S(=O)(=O)N3CCCC3)cc21	0	-5	-5	13	-1
CN(C)S(=O)(=O)c1ccc(NC=C(C#N)C#N)cc1	0	-4	2	-15	0
CC(C)NC(=O)C1(c2ccccc2)CCOCC1	1	-16	-26	35*	-3
CC(C)[C@H](Nc1ccc(S(=O)(=O)N2CCOCC2)cc1[N+](=O)[O-])C(=O)OCC(N)=O	0	-1	0	-1	1
COc1ccc(OC(F)(F)F)cc1CC1(C)C(=O)Nc2ccc(S(=O)(=O)NC3CCCCC3)cc21 (stereo unspecified)	x	-2	x	x	6
COc1ccc(C(=O)N/C(=C\c2ccc([N+](=O)[O-])cc2)C(=O)NC(CCSC)C(=O)O)cc1 (stereo unspecified)	18	1	35*	-4	0
CCc1nn(C(C)C(=O)N2CCN(c3cccc(C(F)(F)F)c3)CC2)c(=O)c2cc3occc3n12 (stereo unspecified)	1	x	x	0	x
O=C(c1ccco1)N1CCN(Cc2cn[nH]c2-c2ccc(F)cc2F)CC1	28	4	-20	-5	4
COc1ccc(S(=O)(=O)N(C)C)cc1NC(=O)COC(=O)Cn1cnc2ccccc2c1=O	1	-2	38*	-13	0
c1csc(C2=Nn3c(nnc3-c3ccncc3)SC2)c1	1	20	21	32*	-2
O=c1[nH]c(/C=C/c2ccccn2)nc2ccccc12	1	-6	37*	2	-9
CC1CCCCC1NC(=O)CN1CCN(Cc2ccccc2Cl)C1=O (stereo unspecified)	1	-10	4	12	-4
Cc1ccc2nc(NCC(=O)O)nc(-c3ccccc3)c2c1	0	2	-2	1	0
COC(=O)c1ccc(/C=N\NC(=O)CC(=O)NCCc2ccccc2)cc1	0	-3	-13	-8	-3
O=S(=O)(c1ccccc1)N1N=C(c2cccs2)CC1c1ccc(Br)cc1 (stereo unspecified)	0	-14	13	35*	-1
COc1ccc(N2CCN(C(=O)c3cc(S(=O)(=O)N4CCCCCC4)ccc3OC)CC2)cc1	0	-21	40*	-9	-2
COc1ccc(CCNc2nc3c(-c4cccc(C)c4)nnn3c3ccccc23)cc1OC	x	x	x	-6	x
COc1ccc(-c2nc3ccccc3o2)cc1NC(=O)c1cccc2c(Cl)cccc12	0	x	x	-1	x
COc1ccc(-c2nc(CSCC(=O)N3CCc4ccccc4C3)c(C)o2)cc1OC	0	-10	45*	22	-7
COc1cccc(-n2cnnn2)c1	0	-14	38*	-11	-1
O=C(Cn1cnc2c(nnn2-c2ccccc2)c1=O)NCCc1ccccc1	0	-3	-1	56*	-2
Cc1ccc(OC2CCN(C(=O)[C@H]3O[C@@H](n4cnc5c(N)ncnc54)[C@H](O)[C@@H]3O)CC2)cc1	x	-5	x	x	-6
CS(=O)(=O)c1nc(-c2ccc(Br)cc2)cc(-c2ccccc2)c1C#N	1	0	41*	-3	-2
Cc1ccc(S(=O)(=O)N(C)c2ccc(C(=O)Nc3cccnc3)cc2)cc1	0	-28	35*	-5	-1
O=C(O)CNCC1COc2ccccc2O1 (stereo unspecified)	0	6	-22	-7	-3
